Shown are actives, neighbours in structure and some others; about 27% of the full set was active somewhere.
CYP2C19 inh = inhibitors of human CYP2C19. P33261. CYP2C19 Supersomes, luciferin-H EGE luminescence, 30 min. inhibition, % at 5 µM. hit rate 21% among 96,000. AID 778;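 active = CYP2C19 inhibition above a set limit at 5 µM in the primary screen, cut at about 50% in these data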
Target sequence (P33261 whole entry, looked up): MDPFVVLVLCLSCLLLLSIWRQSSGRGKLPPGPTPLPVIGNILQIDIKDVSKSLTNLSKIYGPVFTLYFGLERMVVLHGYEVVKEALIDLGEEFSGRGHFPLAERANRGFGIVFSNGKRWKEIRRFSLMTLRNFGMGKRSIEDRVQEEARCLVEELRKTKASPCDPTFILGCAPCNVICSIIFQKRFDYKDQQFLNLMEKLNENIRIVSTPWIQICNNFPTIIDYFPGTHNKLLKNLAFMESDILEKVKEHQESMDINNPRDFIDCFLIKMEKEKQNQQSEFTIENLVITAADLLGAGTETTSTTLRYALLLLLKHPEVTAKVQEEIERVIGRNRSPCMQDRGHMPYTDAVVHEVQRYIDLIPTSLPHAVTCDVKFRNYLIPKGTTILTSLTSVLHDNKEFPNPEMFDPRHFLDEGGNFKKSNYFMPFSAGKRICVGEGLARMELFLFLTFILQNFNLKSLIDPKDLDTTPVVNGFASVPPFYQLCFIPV
CYP2C9 act = CYP2C9 (human) activation; recombinant CYP2C9, luciferin-H conversion, luminescence; hits give high values; factor 1 = untreated enzyme, 0 = blocked; activation factor at 5 µM; hit rate 1.4% among 96,000;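 active = activation factor of 2 or more for CYP2C9 at a 5 µM dose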
EphB4 antag = EphB4-ephrin-B2 interaction antagonism. inhibition, % at 7 µM. AID 720. hit rate 0.15% among 97,000. P54760. EphB4 LBD / TNYL-RAW-Alexa532 peptide, fluorescence polarization;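 active = inhibition above the screen-wide mean inhibition plus 3 SD, cut at about 15% in these data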
CYP2C19 act = cytochrome P450 2C19 (human) activation; P33261; recombinant CYP2C19, luciferin-H EGE luminescence; hits give high values; 0 = fully inhibited enzyme, 1 = untreated enzyme; activation factor at 5 µM; 96,000 tested, under 10 active;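 active = activation factor of at least 2 at 5 µM in the primary screen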
CYP2C9 inhib = human CYP2C9 inhibition; P11712; CYP2C9 Supersomes, luciferin-H conversion, luminescence; inhibition, % at 5 µM; hit rate 20% among 96,000;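 active = blocking of liver enzyme CYP2C9 beyond about 50% at 5 µM, limit read from the data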
Each line names hits and unclear results; the compound was inactive in the other large screens.

COc1ccc(C2CC(=O)C3=C(C2)Nc2ncnn2C3c2ccccc2C)c(OC)c1 (stereo not drawn)	none (no result: EphB4 antag)
c1ccc(CCc2nc(-c3ccccn3)no2)cc1	CYP2C19 inh 54.8
O=C(CCc1ccc(S(=O)(=O)NCc2ccccc2)cc1)N1CCN(Cc2ccc3c(c2)OCO3)CC1	CYP2C9 inhib 64.8
Clc1ccc(C2CC(c3ccco3)n3ncnc3N2)cc1Cl (stereo not drawn)	none (no result: CYP2C19 inh, CYP2C9 act, CYP2C19 act, CYP2C9 inhib)
CCOC(=O)C1=C(N)Oc2cc(C)n(C)c(=O)c2C1c1ccncc1 (stereo not drawn)	CYP2C19 inh 72, CYP2C9 inhib 73 (no result: EphB4 antag)
COc1cc(C(=O)OCCN2CCOCC2)cc(OC)c1OC	none
CC1CC(C)(C)N2C(=O)C3(Nc4ccccc4S3)c3cccc1c32 (stereo not drawn)	CYP2C19 inh 52
Cc1cc(C(=O)CN2C(=O)NC3(CCCc4ccccc43)C2=O)c(C)n1C (stereo not drawn)	CYP2C9 inhib 72
CCOC(=O)C1CCN(C(=O)C2c3ccccc3C(=O)N(C)C2c2ccc(OC)cc2)CC1 (stereo not drawn)	none
COCCOc1nc2c(c(=O)n(C)c(=O)n2C)n1CCc1ccccc1	none
N#CC1=C(N)Oc2c(ccc3ccccc23)C1c1ccsc1 (stereo not drawn)	none
O=C(O)CCSc1nc(C(F)(F)F)cc(=O)n1-c1ccccc1	none
CCOC(=O)C1=C(C)NC(=O)NC1c1ccc(OCC(N)=O)cc1 (stereo not drawn)	none (no result: CYP2C19 inh, CYP2C9 act, CYP2C19 act, CYP2C9 inhib)
Cc1nc(CCNS(=O)(=O)c2cccs2)cs1	none
O=C(CN1CCN(c2ncc(C(F)(F)F)cc2Cl)CC1)N1CCN(c2ncc(C(F)(F)F)cc2Cl)CC1	CYP2C19 inh 62, CYP2C9 inhib 82
O=C(Nc1ccccc1)Nc1ccccn1	none
CCCN1C(=O)C2(/C(=C(\O)c3ccc4c(c3)OCCO4)C(=O)C(=O)N2CCCOC)c2ccccc21 (stereo not drawn)	none
CCC(C)(C)NC(=O)CN(Cc1ccc2c(c1)OCO2)C(=O)CCC(=O)Nc1ccccn1	none (no result: CYP2C19 inh, CYP2C9 act, CYP2C19 act, CYP2C9 inhib)
Cn1ccnc1SCC(=O)NC1CC1	none
CCn1c(CNC(=O)Cc2ccc(OC)cc2)nnc1SCC(=O)c1ccc(Br)cc1	none
C/C=C/C(=O)Nc1ccccc1Br	none
CCNC(=O)CN(C1CCCCC1)S(=O)(=O)c1ccc(F)cc1	none
CCOC(=O)C1=C(C)NC(C)=C(C(=O)OCC)C1C(=O)OCC(=O)N1c2ccccc2CC1C (stereo not drawn)	CYP2C19 inh 92.7, CYP2C9 inhib 99.9
O=S(=O)(NC1CCCc2ccccc21)c1cnc[nH]1 (stereo not drawn)	CYP2C19 inh 68, CYP2C9 inhib 52 (no result: EphB4 antag)
COc1ccc(/C=N/c2oc(-c3ccccc3)cc2C#N)cc1OC	CYP2C19 inh 53.8
Cc1ccc(-c2n[nH]c(=S)n2/N=C/C=C/c2ccccc2[N+](=O)[O-])cc1	CYP2C9 inhib 58
CC(CN(C(N)=O)c1ccccc1O)C(=O)O (stereo not drawn)	none
CCCCC(c1nnnn1C1CCCC1)N1CCN(C(=O)c2ccco2)CC1 (stereo not drawn)	CYP2C19 inh 73.1, CYP2C9 inhib 69.4
CCC1CCCCN1S(=O)(=O)c1ccc2c(c1)CCN2C(=O)C1CCC1 (stereo not drawn)	CYP2C9 inhib 51.8
O=C(CN1CCN(S(=O)(=O)c2ccc(Br)cc2)CC1)Nc1ccc(F)cc1F	CYP2C19 inh 54.4
CCOC(=O)c1nnsc1NC(C)=O	none
COCc1[nH]nc2c1C(c1c(F)cccc1Cl)C(C#N)=C(N)O2 (stereo not drawn)	CYP2C19 inh 57.6
CCCCc1cc(=O)oc2cc(OCc3nn[nH]n3)c(Cl)cc12	CYP2C9 inhib 80.3
O=C(NCc1ccco1)c1ccc(S(=O)(=O)N2CCCc3ccccc32)cc1	CYP2C19 inh 67.0, CYP2C9 inhib 76.1
O=C(CSc1nnc(CNC(=O)c2cccs2)o1)NC1CCCC1	none (no result: CYP2C19 inh, CYP2C9 act, CYP2C19 act, CYP2C9 inhib)
O=C(Nc1ccc(C#Cc2ccccc2)cc1)C1CC1	CYP2C9 act 2.3
Cn1c2ccccc2c2c(C(=O)N3CCN(c4ccccc4)CC3)cn(C3CCCC3)c(=O)c21	CYP2C9 inhib 51.5
Cc1nc(C)n(CC(O)COc2ccc3ccccc3c2)n1 (stereo not drawn)	CYP2C19 inh 70
COc1ccc(-n2nnc3c(=O)n(CC(=O)N4CCCC4)cnc32)cc1	none
Cc1ccc(-c2nn(CC(=O)N(C)C)c(=O)c3ccccc23)cc1S(=O)(=O)N(C)C	CYP2C9 inhib 62.2
O=S(=O)(c1cccc(-c2nc3ccccc3s2)c1)N1CCCC1	CYP2C9 inhib 79
